# Unmarked numbers belong to inactive results.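 How the source made its calls: active = AUC reduced over 20% with Padj below 0.05 in at least 2 of 3 replicates; inactive = otherwise.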
# Experiments:
# Test in all cases: growth AUC relative to DMSO control (median of replicates) (fraction); higher = more growth (less inhibition), active = hit call of the paper
# Conditions in all cases: 20 µM; 24 h
# [1] = system: Coprococcus comes
# How it was run: (§1)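 Gut bacteria were grown singly in mGAM at 37 °C without oxygen, from OD600 0.05, alongside 20 µM compound in 1% DMSO, and OD600 was read each hour for 24 h. Area under the growth curve was normalised to the median of solvent-only wells per plate, or to row and column medians on the industrial chemical plate. The minimum OD was set to 0 beforehand, and the reported value is the median of three biological replicates grown on separate days.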
# [2] = system: Escherichia coli ED1a
# How it was run: as §1
# [3] = system: Escherichia coli IAI1
# How it was run: as §1
# [4] = system: Eubacterium rectale
# How it was run: as §1
# [5] = system: Fusobacterium nucleatum subsp. animalis
# How it was run: as §1
# [6] = system: Lactobacillus gasseri
# How it was run: as §1
# [7] = system: Lactobacillus paracasei
# How it was run: as §1
# [8] = system: Odoribacter splanchnicus
# How it was run: as §1
# [9] = system: Parabacteroides distasonis
# How it was run: as §1
# [10] = system: Parabacteroides merdae
# How it was run: as §1
SMILES,growth AUC [1],growth AUC [2],growth AUC [3],growth AUC [4],growth AUC [5],growth AUC [6],growth AUC [7],growth AUC [8],growth AUC [9],growth AUC [10]
CCOP(=S)(Oc1cnc(C(C)(C)C)nc1)OC(C)C (stereo not given),0.998,1.01,0.985,0.811,1.02,1.11,0.988,1.07,1.03,0.995
CS(=O)(=O)c1ccc(C(=O)C2C(=O)CCCC2=O)c(Cl)c1,0.974,1.01,1.03,0.916,1.05,1.09,1.03,1.04,1.04,1.01
COc1nc(C)nc(NC(=O)NS(=O)(=O)c2ccccc2Cl)n1,0.971,0.982,0.988,0.986,1.02,1.07,1.01,0.952,1.01,0.979
CCC(=O)Nc1ccc(Cl)c(Cl)c1,1,0.943,0.99,0.992,0.87,0.979,0.922,0.943,0.994,0.995
CC(Oc1ccc(Oc2ncc(C(F)(F)F)cc2Cl)cc1)C(=O)O (stereo not given),0.99,1.02,0.987,0.977,1.01,0.922,0.876,1.04,0.978,0.976
CC1(C)[C@H](C(=O)O[C@H](C#N)c2cccc(Oc3ccccc3)c2)[C@@H]1/C=C\C(=O)OC(C(F)(F)F)C(F)(F)F,1.03,1.01,1.1,0.984,0.986,1.12,0.984,1.03,0.994,1.01
C=CCC1=C(C)C(OC(=O)C2C(C=C(C)C)C2(C)C)CC1=O (stereo not given),0.986,1.01,1,0.927,0.946,0.868,0.949,0.996,0.846,0.96
Fc1ccc(C2(Cn3cncn3)OC2c2ccccc2Cl)cc1 (stereo not given),0.969,1.02,1.01,0.72 (active),0.95,0.996,0.942,0.864,0.968,0.933
O=C(O)COc1nc(Cl)c(Cl)cc1Cl,0.867,0.971,1.01,1.15,1.1,0.818,1.01,0.992,0.781,1.01
CNC(=O)O/N=C/C(C)(C)S(C)=O (stereo not given),0.987,0.993,1,1.08,0.996,1.01,1.01,0.955,1.02,1
CCOP(=O)(OCC)ON1C(=O)c2cccc3cccc(c23)C1=O,0.971,0.994,0.958,1.16,0.961,0.954,0.971,0.484 (active),0.619 (active),0.794 (active)
CCCCc1c(C)nc(N(C)C)[nH]c1=O,1,0.976,0.913,0.825,1.09,1,0.896,1.05,1.03,1.01
CCC(C)c1cc([N+](=O)[O-])cc([N+](=O)[O-])c1OC(=O)C=C(C)C (stereo not given),0.945,0.968,0.973,0.978,0.802,0.762,0.955,0.515 (active),0.418 (active),0.902
CCc1cccc(C)c1N(C(=O)CCl)[C@@H](C)COC,0.976,0.981,1.01,1.06,1.15,0.944,1.01,1.02,1.01,0.938
COP(N)(=S)Oc1ccccc1C(=O)OC(C)C (stereo not given),1.03,0.969,0.982,1.04,0.97,0.906,0.944,0.898,0.877,0.986
CCOP(=S)(OCC)SCSc1ccc(Cl)cc1,0.975,0.986,0.964,0.909,1.07,0.884,1,1.06,0.911,0.977
CCOC(=O)Nc1cccc(OC(=O)Nc2ccccc2)c1,0.933,1.01,1.03,0.901,0.894,1.24,0.908,0.986,0.967,0.949
ClCC1C(CCl)C2(Cl)C(Cl)=C(Cl)C1(Cl)C2(Cl)Cl (stereo not given),0.945,0.973,1,1.02,1.08,0.931,0.974,1.06,1.01,0.995
COc1c(Cl)ccc(Cl)c1Cl,0.973,0.967,0.99,1.01,1.04,0.879,0.937,1,0.985,0.981
OC(Cn1cncn1)(c1ccc(F)cc1)c1ccccc1F (stereo not given),0.975,1.04,0.98,0.958,1.02,0.962,0.909,0.979,1.01,0.995
Clc1ccc(Cl)c(Cl)c1,0.919,0.996,0.974,1.1,1.11,0.86,0.943,0.983,0.95,1.02
COP(=S)(Oc1cc(Cl)c(Br)cc1Cl)c1ccccc1 (stereo not given),1.02,1.01,0.992,0.893,1.03,0.852,0.982,1.03,0.957,1.01
CNC(=O)Oc1cc(C)c(SC)c(C)c1,1.01,0.987,0.967,0.982,0.984,0.883,0.931,1.11,1.02,0.912
CC[C@H]1CCCC(O[C@H]2CC[C@H](N(C)C)[C@@H](C)O2)[C@@H](C)C(=O)C2=C[C@@H]3[C@@H](C=C(C)[C@@H]4C[C@@H](O[C@@H]5O[C@@H](C)[C@H](OC)[C@@H](OC)[C@H]5OC)C[C@@H]34)[C@@H]2CC(=O)O1.CC[C@H]1CCCC(O[C@H]2CC[C@H](N(C)C)[C@@H](C)O2)[C@@H](C)C(=O)C2=C[C@@H]3[C@@H](C=C[C@@H]4C[C@@H](O[C@@H]5O[C@@H](C)[C@H](OC)[C@@H](OC)[C@H]5OC)C[C@@H]34)[C@@H]2CC(=O)O1 (stereo not given in full),0.973,0.963,0.966,0.985,0.995,0.879,0.902,1.04,1.01,0.925
Cc1cnc2c(C(=O)O)c(Cl)ccc2c1,0.983,0.977,0.987,0.934,0.952,0.952,1.05,0.968,0.967,1.01
N#Cc1c[nH]cc1-c1cccc(Cl)c1Cl,0.948,1.01,0.981,1.06,0.797,1.06,1.07,0.732,0.804,0.941
CC(Oc1cc(Cl)c(Cl)cc1Cl)C(=O)O (stereo not given),0.987,0.978,0.953,0.964,0.889,1.04,1,1.02,0.955,0.986
CC1(C)OC(c2ccco2)CN1C(=O)C(Cl)Cl (stereo not given),1.03,1.01,0.994,0.803,0.934,1.07,0.976,1.05,0.99,0.968
